Columns and labels:
Test in all cases: log2 ratio of Biotin-Ahx-Ub-VS probe labelling (fragment/DMSO); higher = less target engagement (more negative = stronger competition), active = hit call of the paper (q ≤ 0.05, log2 ratio ≤ -1)
Settings in all cases: compound concentration: 200 uM; treatment time: 3 h
USP42 = biological target: T1, USP42 (UniProt Q9H9J4)
T1 sequence (whole entry): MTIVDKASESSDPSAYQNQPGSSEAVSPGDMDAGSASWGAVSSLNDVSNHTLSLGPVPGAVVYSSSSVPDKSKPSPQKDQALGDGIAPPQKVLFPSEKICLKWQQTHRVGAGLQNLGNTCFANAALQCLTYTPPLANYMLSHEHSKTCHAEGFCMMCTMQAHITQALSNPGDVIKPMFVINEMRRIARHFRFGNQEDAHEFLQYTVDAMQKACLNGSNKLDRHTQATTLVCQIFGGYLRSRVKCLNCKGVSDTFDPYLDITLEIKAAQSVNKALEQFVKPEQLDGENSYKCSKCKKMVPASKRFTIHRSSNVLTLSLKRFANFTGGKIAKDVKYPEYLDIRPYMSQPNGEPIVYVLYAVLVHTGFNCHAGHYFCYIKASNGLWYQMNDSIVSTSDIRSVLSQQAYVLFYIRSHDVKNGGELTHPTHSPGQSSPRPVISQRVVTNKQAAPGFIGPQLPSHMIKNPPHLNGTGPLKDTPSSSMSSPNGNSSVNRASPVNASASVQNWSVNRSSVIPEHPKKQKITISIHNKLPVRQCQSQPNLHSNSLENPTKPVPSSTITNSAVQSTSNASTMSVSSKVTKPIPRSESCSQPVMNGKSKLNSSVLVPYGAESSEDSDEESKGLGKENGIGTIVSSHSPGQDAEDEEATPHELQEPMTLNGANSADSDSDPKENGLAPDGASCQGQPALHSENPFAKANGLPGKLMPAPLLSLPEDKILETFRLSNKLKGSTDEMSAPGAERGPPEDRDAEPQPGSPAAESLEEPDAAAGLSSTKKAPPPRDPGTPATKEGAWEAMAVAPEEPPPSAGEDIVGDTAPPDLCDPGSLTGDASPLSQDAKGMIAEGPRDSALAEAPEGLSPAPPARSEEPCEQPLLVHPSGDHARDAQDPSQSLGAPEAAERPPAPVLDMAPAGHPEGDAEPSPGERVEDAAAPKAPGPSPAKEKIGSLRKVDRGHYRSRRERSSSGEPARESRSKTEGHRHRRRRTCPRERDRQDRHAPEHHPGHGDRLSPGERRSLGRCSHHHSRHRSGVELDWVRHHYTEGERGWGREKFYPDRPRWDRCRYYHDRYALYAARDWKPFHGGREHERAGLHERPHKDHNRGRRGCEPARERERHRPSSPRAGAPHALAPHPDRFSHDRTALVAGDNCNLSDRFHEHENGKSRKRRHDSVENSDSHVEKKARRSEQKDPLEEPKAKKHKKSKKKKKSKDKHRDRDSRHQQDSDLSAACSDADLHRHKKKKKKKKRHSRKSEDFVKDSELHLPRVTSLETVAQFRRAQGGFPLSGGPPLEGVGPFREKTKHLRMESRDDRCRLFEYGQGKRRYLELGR
How it was run: (§1)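 Labelled DUBs were enriched with NeutrAvidin, digested with LysC and trypsin, and run by diaPASEF LC-MS/MS. The labelling used Biotin-Ahx-Ub-VS at 0.5 µM final for 1 h on HEK293T lysate (495 µg per sample) previously treated in triplicate with fragment at 200 µM or vehicle for 3 h. Values are average log2 fragment/vehicle ratios by unpaired t-test on global-median-normalised Spectronaut quantities of proteins with ≥2 unique peptides.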

USP46 = USP46 (UniProt P62068)
Chain of USP46 (P62068 whole entry): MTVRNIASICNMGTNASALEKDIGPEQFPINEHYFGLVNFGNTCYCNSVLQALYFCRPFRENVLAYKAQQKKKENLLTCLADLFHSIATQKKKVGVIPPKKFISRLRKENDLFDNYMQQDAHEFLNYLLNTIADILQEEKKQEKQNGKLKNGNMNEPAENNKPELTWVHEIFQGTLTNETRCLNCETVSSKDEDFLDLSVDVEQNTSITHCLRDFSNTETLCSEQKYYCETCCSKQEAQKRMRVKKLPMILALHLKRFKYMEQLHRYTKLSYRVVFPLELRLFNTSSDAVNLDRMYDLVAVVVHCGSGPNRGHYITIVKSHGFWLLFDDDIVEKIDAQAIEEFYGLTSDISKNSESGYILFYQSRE
How it was run: as §1

USP47 = biological target: T2, USP47 (UniProt Q96K76)
T2 sequence (whole entry): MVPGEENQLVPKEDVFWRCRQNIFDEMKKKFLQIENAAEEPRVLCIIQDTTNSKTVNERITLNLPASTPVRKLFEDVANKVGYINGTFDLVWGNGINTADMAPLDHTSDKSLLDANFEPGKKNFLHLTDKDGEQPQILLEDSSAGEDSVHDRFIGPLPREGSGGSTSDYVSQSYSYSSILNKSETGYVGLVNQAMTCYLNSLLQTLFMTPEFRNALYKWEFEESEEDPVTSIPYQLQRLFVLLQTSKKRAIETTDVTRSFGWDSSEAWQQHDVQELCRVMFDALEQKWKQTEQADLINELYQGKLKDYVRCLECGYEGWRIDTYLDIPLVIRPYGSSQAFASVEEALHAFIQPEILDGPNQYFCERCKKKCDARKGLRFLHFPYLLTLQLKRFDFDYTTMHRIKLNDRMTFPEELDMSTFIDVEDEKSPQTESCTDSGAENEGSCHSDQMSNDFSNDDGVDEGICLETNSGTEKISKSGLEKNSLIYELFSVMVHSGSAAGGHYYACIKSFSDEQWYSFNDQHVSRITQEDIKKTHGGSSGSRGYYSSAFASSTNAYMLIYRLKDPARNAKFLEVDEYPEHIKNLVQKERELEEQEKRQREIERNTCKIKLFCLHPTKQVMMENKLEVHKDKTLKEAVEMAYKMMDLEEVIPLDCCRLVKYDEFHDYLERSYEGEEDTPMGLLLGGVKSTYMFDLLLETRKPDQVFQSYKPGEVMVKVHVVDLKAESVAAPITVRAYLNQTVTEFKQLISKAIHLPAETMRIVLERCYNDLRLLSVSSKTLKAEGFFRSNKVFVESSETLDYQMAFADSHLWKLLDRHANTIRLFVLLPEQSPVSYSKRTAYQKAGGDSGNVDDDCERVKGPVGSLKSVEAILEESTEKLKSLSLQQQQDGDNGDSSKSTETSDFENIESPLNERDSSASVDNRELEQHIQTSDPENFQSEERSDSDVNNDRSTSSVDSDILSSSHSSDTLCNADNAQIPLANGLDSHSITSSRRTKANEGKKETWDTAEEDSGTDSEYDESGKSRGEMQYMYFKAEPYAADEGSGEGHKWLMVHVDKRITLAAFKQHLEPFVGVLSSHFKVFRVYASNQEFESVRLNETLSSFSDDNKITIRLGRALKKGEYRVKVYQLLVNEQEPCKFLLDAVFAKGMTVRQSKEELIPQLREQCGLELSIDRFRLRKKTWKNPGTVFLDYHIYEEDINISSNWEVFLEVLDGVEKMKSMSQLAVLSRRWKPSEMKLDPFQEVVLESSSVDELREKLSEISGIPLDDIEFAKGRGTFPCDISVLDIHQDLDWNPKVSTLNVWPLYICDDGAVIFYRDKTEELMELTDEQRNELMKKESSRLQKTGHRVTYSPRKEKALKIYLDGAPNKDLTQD
How it was run: as §1

USP48 = biological target: T3, USP48 (UniProt Q86UV5)
T3 sequence (whole entry): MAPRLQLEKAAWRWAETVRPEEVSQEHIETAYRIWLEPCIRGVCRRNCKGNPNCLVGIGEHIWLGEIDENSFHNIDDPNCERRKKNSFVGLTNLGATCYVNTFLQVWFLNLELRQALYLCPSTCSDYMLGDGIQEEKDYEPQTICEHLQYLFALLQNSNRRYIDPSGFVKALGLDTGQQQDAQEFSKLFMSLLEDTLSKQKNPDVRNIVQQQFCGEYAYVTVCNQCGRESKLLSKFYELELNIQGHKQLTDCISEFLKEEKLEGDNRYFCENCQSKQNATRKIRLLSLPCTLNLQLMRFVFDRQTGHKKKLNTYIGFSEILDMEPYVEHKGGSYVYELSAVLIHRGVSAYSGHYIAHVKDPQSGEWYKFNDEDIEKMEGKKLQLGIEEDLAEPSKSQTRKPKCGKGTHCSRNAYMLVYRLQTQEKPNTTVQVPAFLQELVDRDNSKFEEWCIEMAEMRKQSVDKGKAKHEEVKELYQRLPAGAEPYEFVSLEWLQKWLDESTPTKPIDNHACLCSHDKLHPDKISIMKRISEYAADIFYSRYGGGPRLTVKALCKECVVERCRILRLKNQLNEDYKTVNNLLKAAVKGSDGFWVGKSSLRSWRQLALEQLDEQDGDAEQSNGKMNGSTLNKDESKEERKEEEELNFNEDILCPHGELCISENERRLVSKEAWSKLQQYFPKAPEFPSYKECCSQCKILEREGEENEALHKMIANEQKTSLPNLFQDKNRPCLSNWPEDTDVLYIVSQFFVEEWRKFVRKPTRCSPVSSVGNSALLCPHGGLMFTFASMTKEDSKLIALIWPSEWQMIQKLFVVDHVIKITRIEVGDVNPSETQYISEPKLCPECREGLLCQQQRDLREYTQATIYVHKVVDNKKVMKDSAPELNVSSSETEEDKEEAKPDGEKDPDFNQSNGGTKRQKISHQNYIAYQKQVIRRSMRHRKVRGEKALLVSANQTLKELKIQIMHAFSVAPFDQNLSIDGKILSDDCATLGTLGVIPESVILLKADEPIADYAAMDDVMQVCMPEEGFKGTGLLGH
How it was run: as §1

USP5 = biological target: T4, USP5 (UniProt P45974)
T4 sequence (whole entry): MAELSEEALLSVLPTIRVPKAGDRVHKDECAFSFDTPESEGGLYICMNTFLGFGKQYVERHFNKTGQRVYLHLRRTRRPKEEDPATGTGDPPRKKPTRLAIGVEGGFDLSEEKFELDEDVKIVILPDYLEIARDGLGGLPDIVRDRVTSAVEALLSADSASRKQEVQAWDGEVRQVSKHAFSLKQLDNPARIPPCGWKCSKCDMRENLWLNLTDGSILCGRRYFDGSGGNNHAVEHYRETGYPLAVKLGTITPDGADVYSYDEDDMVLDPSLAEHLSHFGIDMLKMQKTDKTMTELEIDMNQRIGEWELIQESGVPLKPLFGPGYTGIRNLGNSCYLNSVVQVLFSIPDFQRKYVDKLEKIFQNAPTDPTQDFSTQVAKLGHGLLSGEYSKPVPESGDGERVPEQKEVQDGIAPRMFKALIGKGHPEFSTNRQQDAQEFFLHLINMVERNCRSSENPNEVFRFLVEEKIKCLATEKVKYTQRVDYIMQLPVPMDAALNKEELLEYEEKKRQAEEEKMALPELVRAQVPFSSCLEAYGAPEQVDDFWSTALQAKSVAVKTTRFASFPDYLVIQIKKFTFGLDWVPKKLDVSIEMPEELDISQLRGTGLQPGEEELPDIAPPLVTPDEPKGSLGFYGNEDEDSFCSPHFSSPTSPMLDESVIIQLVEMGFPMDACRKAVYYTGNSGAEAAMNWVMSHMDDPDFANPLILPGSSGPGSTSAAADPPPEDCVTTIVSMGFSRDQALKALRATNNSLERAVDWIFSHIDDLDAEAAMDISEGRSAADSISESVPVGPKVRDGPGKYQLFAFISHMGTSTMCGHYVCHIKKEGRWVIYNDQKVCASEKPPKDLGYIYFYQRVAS
How it was run: as §1

USP54 = USP54 (UniProt Q70EL1)
Chain of USP54 (Q70EL1 whole entry): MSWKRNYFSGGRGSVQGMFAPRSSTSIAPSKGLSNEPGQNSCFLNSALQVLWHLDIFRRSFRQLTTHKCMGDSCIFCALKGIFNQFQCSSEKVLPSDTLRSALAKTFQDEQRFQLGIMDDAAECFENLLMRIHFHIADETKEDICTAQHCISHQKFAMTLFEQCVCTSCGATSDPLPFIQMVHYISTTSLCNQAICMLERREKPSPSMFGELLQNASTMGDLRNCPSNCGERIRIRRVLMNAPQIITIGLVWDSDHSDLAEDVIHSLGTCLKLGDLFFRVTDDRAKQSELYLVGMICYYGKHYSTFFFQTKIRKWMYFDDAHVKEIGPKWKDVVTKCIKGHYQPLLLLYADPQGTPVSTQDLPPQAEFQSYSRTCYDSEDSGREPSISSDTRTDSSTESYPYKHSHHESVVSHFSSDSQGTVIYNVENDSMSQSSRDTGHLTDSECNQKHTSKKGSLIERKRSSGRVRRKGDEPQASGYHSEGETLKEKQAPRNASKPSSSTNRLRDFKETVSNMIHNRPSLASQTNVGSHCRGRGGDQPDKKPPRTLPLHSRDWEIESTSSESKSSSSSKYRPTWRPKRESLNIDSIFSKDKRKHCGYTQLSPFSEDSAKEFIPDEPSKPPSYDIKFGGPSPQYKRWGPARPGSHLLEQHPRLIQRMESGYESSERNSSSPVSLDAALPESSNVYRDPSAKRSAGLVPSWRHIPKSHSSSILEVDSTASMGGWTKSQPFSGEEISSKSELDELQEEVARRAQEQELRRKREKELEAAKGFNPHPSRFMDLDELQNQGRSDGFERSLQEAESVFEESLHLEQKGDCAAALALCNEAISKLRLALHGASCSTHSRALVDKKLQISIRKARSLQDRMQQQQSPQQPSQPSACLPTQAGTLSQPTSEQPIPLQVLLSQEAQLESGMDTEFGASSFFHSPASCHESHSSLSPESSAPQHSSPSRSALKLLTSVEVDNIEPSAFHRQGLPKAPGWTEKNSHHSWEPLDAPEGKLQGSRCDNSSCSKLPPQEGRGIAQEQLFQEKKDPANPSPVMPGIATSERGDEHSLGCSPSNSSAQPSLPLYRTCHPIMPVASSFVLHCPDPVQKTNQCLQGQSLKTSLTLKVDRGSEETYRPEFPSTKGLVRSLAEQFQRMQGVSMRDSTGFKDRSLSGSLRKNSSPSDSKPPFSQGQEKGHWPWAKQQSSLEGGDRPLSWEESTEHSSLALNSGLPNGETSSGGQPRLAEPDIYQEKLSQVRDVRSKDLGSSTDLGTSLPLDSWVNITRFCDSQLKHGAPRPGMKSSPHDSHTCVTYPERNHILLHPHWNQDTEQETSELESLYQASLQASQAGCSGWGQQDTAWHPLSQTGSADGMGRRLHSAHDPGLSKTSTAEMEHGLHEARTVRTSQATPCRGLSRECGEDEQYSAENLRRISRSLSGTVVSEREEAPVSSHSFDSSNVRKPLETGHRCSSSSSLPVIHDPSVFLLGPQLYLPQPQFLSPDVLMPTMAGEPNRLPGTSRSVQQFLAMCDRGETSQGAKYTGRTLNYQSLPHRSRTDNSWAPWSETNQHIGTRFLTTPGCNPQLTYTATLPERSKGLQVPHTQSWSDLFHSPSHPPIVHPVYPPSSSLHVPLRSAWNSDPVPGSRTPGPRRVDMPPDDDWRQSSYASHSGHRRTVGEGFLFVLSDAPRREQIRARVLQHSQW
How it was run: as §1

USP7 = USP7 (UniProt Q93009)
How it was run: as §1

USP8 = biological target: T5, USP8 (UniProt P40818)
T5 sequence (whole entry): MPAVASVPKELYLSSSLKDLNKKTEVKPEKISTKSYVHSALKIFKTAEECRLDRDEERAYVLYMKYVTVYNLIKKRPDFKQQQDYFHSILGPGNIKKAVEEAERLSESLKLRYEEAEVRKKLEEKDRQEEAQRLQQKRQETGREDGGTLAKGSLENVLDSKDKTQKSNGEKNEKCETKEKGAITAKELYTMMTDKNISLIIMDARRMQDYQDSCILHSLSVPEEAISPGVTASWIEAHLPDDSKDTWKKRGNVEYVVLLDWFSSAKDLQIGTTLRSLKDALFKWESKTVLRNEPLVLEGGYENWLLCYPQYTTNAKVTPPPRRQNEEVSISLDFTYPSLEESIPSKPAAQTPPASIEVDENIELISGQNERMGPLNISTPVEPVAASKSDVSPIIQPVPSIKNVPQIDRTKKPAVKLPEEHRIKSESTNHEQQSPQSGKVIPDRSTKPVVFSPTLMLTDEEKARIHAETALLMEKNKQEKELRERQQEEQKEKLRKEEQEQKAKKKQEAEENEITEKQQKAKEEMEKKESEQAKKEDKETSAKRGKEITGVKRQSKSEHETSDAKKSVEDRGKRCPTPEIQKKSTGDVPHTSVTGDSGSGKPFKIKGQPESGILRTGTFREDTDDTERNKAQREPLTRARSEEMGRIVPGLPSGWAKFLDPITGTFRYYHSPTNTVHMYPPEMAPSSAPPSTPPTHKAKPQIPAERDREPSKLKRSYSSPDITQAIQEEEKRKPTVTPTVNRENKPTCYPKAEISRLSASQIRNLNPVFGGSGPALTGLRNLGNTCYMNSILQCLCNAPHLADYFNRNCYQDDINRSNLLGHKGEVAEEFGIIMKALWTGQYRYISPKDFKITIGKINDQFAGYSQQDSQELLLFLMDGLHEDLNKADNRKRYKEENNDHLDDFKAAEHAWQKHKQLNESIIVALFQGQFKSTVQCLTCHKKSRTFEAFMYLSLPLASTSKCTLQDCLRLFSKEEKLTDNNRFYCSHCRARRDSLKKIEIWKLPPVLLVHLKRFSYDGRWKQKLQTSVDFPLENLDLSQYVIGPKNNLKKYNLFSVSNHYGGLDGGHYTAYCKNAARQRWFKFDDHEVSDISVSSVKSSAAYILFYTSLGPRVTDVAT
How it was run: as §1

USP9X = USP9X (UniProt Q93008)
Chain of USP9X (Q93008 whole entry): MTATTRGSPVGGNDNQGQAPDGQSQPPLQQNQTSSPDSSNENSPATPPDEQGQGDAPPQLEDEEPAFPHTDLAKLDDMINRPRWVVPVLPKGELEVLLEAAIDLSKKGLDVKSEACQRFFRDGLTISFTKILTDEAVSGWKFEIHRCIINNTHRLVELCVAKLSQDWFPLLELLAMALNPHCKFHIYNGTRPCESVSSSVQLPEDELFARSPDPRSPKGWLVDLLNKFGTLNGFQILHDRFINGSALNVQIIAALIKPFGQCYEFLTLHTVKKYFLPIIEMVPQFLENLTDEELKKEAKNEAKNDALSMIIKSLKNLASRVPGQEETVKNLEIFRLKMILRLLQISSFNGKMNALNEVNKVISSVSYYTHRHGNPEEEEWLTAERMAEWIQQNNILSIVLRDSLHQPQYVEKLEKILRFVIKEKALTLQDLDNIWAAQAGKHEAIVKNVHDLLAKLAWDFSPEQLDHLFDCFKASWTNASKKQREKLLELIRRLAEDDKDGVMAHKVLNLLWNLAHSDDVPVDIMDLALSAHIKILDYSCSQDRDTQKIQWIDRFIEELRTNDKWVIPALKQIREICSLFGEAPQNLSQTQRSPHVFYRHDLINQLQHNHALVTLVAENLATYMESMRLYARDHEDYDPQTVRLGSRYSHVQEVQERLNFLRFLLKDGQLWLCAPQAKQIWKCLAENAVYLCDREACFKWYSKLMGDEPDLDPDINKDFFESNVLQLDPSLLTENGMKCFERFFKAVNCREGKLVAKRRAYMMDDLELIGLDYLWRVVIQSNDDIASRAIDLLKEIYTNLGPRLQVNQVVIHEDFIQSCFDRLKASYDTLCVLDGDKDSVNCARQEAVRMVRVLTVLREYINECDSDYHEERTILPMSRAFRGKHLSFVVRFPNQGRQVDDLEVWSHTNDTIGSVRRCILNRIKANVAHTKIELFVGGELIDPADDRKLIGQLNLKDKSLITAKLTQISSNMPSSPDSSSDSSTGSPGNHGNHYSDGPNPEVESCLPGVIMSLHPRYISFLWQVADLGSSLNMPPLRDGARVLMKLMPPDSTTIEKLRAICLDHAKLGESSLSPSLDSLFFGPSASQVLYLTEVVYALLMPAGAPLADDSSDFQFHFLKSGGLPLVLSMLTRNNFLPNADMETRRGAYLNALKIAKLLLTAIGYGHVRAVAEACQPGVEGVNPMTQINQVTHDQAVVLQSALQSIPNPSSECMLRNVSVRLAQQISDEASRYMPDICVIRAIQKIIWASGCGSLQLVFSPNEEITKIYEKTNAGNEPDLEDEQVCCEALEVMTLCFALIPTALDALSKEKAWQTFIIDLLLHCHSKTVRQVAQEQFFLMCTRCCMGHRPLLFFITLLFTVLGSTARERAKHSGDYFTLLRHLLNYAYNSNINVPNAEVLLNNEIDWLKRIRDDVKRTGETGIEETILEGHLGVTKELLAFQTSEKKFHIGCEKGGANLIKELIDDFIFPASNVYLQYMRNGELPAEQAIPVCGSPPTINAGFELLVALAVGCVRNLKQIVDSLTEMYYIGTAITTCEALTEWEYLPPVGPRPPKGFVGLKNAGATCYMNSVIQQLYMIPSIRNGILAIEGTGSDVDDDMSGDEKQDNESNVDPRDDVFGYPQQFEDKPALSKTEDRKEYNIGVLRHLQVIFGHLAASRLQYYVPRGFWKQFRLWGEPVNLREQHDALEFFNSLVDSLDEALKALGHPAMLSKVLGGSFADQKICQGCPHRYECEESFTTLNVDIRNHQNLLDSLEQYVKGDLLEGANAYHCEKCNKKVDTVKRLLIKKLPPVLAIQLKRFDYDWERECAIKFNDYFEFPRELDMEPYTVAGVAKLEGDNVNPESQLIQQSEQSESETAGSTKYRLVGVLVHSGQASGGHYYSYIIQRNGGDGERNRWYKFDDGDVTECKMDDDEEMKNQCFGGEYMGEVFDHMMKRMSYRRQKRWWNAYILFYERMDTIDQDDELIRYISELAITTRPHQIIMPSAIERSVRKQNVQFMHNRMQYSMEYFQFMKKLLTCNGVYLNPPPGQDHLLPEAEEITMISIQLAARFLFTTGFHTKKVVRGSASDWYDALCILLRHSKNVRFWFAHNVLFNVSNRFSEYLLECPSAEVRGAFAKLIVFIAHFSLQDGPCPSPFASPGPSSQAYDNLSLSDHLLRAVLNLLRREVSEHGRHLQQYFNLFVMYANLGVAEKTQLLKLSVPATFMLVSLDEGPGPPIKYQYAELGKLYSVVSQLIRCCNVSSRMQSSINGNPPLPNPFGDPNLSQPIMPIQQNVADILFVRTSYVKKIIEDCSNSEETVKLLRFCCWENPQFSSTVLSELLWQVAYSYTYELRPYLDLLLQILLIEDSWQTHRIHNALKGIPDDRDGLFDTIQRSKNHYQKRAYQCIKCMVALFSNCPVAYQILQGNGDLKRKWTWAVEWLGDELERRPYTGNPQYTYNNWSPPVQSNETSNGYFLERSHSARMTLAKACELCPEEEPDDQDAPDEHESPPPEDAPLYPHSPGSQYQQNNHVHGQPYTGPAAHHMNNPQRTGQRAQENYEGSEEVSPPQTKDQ
How it was run: as §1

UniProt O00487 = biological target: UniProt O00487
Chain of UniProt O00487 (O00487 whole entry): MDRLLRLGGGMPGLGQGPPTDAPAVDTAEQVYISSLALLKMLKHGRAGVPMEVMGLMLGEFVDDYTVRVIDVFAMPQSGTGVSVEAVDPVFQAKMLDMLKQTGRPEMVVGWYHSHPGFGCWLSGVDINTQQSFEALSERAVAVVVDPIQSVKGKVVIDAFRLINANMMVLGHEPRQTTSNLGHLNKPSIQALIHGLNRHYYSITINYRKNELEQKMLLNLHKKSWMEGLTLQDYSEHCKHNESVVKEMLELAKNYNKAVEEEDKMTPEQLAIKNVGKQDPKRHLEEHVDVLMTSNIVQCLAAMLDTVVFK
How it was run: as §1

Measured: log2 ratio of Biotin-Ahx-Ub-VS probe labelling

Cc1cccc2nc(CCNC(=O)CCl)cn12.Cl
inactive: USP42 -0.108 | USP46 -0.0973 | USP47 0.216 | USP48 -0.0534 | USP5 -0.101 | USP54 0.94 | USP7 -0.308 | USP8 -0.222 | USP9X -0.455 | UniProt O00487 -0.163

NS(=O)(=O)c1ccc(Cl)c(NC(=O)CCl)c1
inactive: USP42 0.0225 | USP46 -0.123 | USP47 -0.247 | USP48 -0.536 | USP5 0.233 | USP54 -0.00214 | USP7 -0.207 | USP8 -0.125 | USP9X -0.31 | UniProt O00487 -0.0819

O=C(CCl)NC1CCC2(CC1)OCCO2
inactive: USP42 -0.0532 | USP46 -0.121 | USP47 0.154 | USP48 -0.263 | USP5 -0.0178 | USP54 0.457 | USP7 -0.157 | USP8 -0.255 | USP9X -0.361 | UniProt O00487 -0.145
